# Source: PubChem BioAssay AID1211 (NMMLSC, 2008)
# Values without a mark were called inactive. Active and inactive are the calls of the source. No rule for the calls is given here.
# Molecular target: Estrogen receptor (Homo sapiens) (UniProt P03372)
# Assay: displacement of fluorescent estrogen from ERalpha – cell-based, Cos7 ERalpha-GFP, flow cytometry, primary screen (AID 1211);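 also: 0% = DMSO vehicle wells and 100% = no E2-Alexa633 signal left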
# Details: fluorescent ligand competition, at 10 µM, active compounds read high
# Estrogen receptor (Homo sapiens), sequence (P03372 whole entry, looked up): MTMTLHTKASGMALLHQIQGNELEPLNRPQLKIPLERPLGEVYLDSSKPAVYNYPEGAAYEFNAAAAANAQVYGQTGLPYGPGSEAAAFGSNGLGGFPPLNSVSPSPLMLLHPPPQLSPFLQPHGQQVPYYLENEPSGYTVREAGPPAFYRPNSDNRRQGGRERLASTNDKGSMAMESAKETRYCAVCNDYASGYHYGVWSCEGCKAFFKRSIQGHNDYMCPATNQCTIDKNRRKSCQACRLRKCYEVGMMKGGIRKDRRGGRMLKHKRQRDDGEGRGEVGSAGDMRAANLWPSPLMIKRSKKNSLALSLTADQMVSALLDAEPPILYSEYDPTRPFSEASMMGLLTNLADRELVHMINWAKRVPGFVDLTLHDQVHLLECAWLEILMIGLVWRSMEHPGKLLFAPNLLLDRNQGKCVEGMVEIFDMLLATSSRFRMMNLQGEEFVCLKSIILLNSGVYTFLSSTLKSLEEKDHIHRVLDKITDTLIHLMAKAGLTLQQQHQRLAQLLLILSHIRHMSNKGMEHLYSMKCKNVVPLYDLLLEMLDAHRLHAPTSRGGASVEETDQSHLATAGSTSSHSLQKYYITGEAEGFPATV
row,Structure (SMILES),inhibition of ligand binding
1,COc1ccc(-n2cc3c(c(C#N)c2=N)CC(C)(C)CC3=O)cc1,29%
2,CC12CCCCC1(O)[N+](=O)C1=C(CCCC1)N2[O-] (centres undefined),3%
3,CC(C)C1Nc2ccc(S(N)(=O)=O)cc2C2C=CCC21 (centres undefined),70% (active)
4,CC(=O)Oc1ccc(C2Nc3c(C(=O)O)ccc([N+](=O)[O-])c3C3C=CCC32)cc1 (centres undefined),85% (active)
5,Cc1nn(-c2ccccc2)c2sc(C#N)c(N)c12,17%
6,COc1cc([N+](=O)[O-])cc2c1N[C@@H](c1ccc(C(=O)O)cc1)[C@H]1CC=C[C@@H]21,71% (active)
7,CC1(C)CC(=O)c2cn(-c3ccc(Cl)cc3)c(=N)c(C#N)c2C1,35%
8,CC(C)C1Nc2ccc(C(=O)O)cc2C2C=CCC21 (centres undefined),36%
9,CCCNC(=O)c1ccc2c(c1)C1C3CCC(C3)C1C(c1ccccc1)N2 (centres undefined),67% (active)
10,Cc1ccc(OCc2ccoc2C(=O)O)cc1C,0%
11,O=C(O)COc1cc2oc(=O)c3c(c2cc1Cl)CCCC3,0%
12,Fc1ccc2c(c1)C1C=CCC1C(c1cc3c(cc1Br)OCO3)N2 (centres undefined),84% (active)
13,Cn1cccc1/C=C1\SC(=O)N(c2ccc(O)cc2)C1=O,45%
14,COc1ccc2c(c1)C1OCCC1C(c1ccco1)N2 (centres undefined),46%
15,Fc1ccc2c(c1)[C@H]1OCC[C@H]1[C@@H](c1ccco1)N2,34%
16,COc1cc(C2C(C#N)=C(N)Oc3cc(C)oc(=O)c32)cc2c1OCO2 (centres undefined),9%
17,O=c1oc2cc(O)ccc2c2c1CCC2,0%
18,COc1ccc(NC2=CC(c3cccc(OC)c3)N(c3ccc(OC)cc3)C2=O)cc1 (centres undefined),48%
19,Cc1ccc2c(c1C)NC(C(=O)O)C1CC=CC21 (centres undefined),0%
20,CC1(C)Cc2[nH]c(=O)c(C(=O)O)cc2CO1,2%

row,Structure (SMILES),inhibition of ligand binding
1,CCSc1nc2c(cnn2-c2ccc(C)cc2)c(=O)[nH]1,22%
2,O=C(Oc1cccc(-c2cnc3ccccc3n2)c1)c1ccco1,12%
3,O=c1c(C(c2ccc(O)cc2)c2c(O)nc3n(c2=O)CCS3)c(O)nc2n1CCS2,7%
4,O=c1cc(-c2ccccc2Cl)oc2c(Br)ccc(O)c12,27%
5,COc1cc(O)c2c(=O)c3c(OC)c(O)ccc3oc2c1,63%
6,C=C1C2C[C@H](O)C(C)(C)[C@@]2(O)[C@H](O)C[C@]23C[C@@](C)(O)[C@H](CC[C@H]12)[C@H]3O (some centres undefined),30%
7,Cc1sc2ncnc(NCc3ccco3)c2c1C,0%
8,O=C(O)c1ccc2c(c1)C1C=CCC1C(c1cccc([N+](=O)[O-])c1)N2 (centres undefined),72% (active)
9,COc1ccc(C(=O)N/N=C(\C)c2ccc3c(c2)C2C=CCC2C(c2ccccc2)N3)cc1 (centres undefined),73% (active)
10,Clc1ccc2c(c1)[C@H]1OCC[C@H]1[C@@H](c1ccco1)N2,0%
11,COc1cc([N+](=O)[O-])cc2c1NC(c1ccc(Br)cc1)C1CC=CC21 (centres undefined),0%
12,COc1cc(NC(=O)c2cccs2)c(C(=O)OCC(=O)NC(=O)NCc2ccccc2)cc1OC,24%
13,Cc1nc(-c2ccc(O)c(O)c2)cs1,17%
14,CCCOc1cc(OCCC)c2c3c(c(=O)oc2c1)CCCC3,3%
15,Cc1noc(C)c1CSCC(=O)OCC(=O)Nc1sccc1C#N,2%
16,O=C(O)c1cc(Cl)c2c(c1)[C@@H]1C=CC[C@@H]1[C@H](c1ccc(S(=O)(=O)N3CCOCC3)cc1)N2,42%
17,Cc1ccn2c(NCc3ccc4c(c3)OCO4)c(-c3ccc(O)cc3)nc2c1,32%
18,Oc1ccc(-c2[nH]nc(-c3ccccc3)c2-c2nc3ccccc3[nH]2)cc1,33%
19,O=C(O)c1cc(-c2ccc(O)cc2)nc2ccccc12,5%
